Screen size: about 1,000 compounds; about 200 (20%) were called active. Cut-off read from the data, not from the text of the source: active = inhibition above about 55%; inactive = the rest. Only a sample is shown. Potency and affinity values are given separately.
The compounds below were run against Dual specificity protein phosphatase 3 (Homo sapiens) (UniProt P51452) (assay: VHR1 phosphatase inhibitors, biochemical (AID 1878)). Settings: recombinant VHR phosphatase, fluorogenic substrate; at 13.3 µM; stronger effect = higher value.
Sequence of Dual specificity protein phosphatase 3 (Homo sapiens) (P51452 whole entry, looked up): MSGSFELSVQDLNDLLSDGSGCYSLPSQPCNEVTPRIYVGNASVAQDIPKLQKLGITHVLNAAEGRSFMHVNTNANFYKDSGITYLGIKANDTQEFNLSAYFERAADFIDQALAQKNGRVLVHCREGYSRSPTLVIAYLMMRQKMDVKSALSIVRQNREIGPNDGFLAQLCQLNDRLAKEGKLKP

| SMILES | inhibition |
| --- | --- |
| O=C(NCc1c(O)ccc2ccccc12)c1ccccc1 | 2.1% (inactive) |
| O=S(=O)(c1ccccc1)N1CCn2c(nc3ccccc32)C1 | -0.8% (inactive) |
| CN(C)c1nc(-c2ccccc2)c2cc(Cl)ccc2n1 | 9% (inactive) |
| Cc1ccc(S(=O)(=O)N(C)C)cc1NC(=O)COC(=O)/C=C/c1cnc2ccccc2n1 | 10.1% (inactive) |
| COc1ccccc1-c1nc2c3ccccc3nc(=S)n2[nH]1 | 7.9% (inactive) |
| Oc1ccc(N2CCN(Cc3nc4ccccc4[nH]3)CC2)cc1 | -15.2% (inactive) |
| CC(=O)c1cccc(CN2CCC(CO)(CCOc3ccccc3)CC2)c1 | -26.7% (inactive) |
| CSc1ncc(C(=O)Nc2cc(C)ccc2C)c(C)n1 | -5.1% (inactive) |
| CCc1nn(CC(=O)N2CCN(c3cc(C)ccc3C)CC2)c(=O)c2cc3occc3n12 | 4.7% (inactive) |
| CCCCN(CC)CCNC(=O)C1CCN(S(=O)(=O)c2cccc3nsnc23)CC1 | 8.4% (inactive) |
| CC1Cc2cc(-c3csc(N)n3)ccc2O1 (stereo unspecified) | 7.6% (inactive) |
| CCOc1cc(/C=N/NC(=O)c2ccc(-c3csc(Nc4ccc(C)cc4)n3)cc2)ccc1OCC(=O)O | 75.5% (active) |
| CCC(N)Cc1c[nH]c2ccccc12 (stereo unspecified) | 14.4% (inactive) |
| COc1ccc(-c2csc3ncn(Cc4ccccc4)c(=O)c23)cc1 | -2.5% (inactive) |
| CCOC(=O)C1=C(N)n2c(s/c(=C\c3ccncc3)c2=O)=C(C(=O)OCC)C1c1ccncc1 (stereo unspecified) | 39.4% (inactive) |
| CC1CCC(NCCNC(=O)c2ccco2)CC1 (stereo unspecified) | -9.5% (inactive) |
| O=C(CSc1nc2ccccc2[nH]1)NCCN1CCCCC1 | -5.4% (inactive) |
| Fc1cc(F)nc(NCc2ccccc2)n1 | 8.1% (inactive) |
| COc1ccc(CCNC(=O)CCNC(=O)N2CC(=O)Nc3ccccc32)cc1 | 13.9% (inactive) |
| O/N=C/c1ccc2cccc(OCc3ccccc3)c2n1 | -5.4% (inactive) |
| COc1ccc(Br)cc1/C=N/n1nnnc1N | 5.9% (inactive) |
| N#CC(c1cccnc1)N1CCOCC1 (stereo unspecified) | 5.3% (inactive) |
| CCCN1CCC(NC(=O)CC2C(=O)NCCN2Cc2ccccc2C)CC1 (stereo unspecified) | -11.6% (inactive) |
| CN(C)c1nc(N(C)C)nc(N(C#N)Cc2ccc(Cl)cc2)n1 | 2% (inactive) |

| SMILES | inhibition |
| --- | --- |
| Cc1ccccc1-c1nc(CS(=O)(=O)CC(=O)NCCCN2CC(C)CC(C)C2)c(C)o1 (stereo unspecified) | 28.9% (inactive) |
| CCN(CC)c1ccc(NC(=O)c2c(C)noc2C)cc1 | -3.1% (inactive) |
| COc1ccc2c(c1)cc1c(=O)n(CC(=O)NC(C)CCc3ccccc3)nc(C)n12 (stereo unspecified) | -4% (inactive) |
| COc1ccc(OC)c(N/C(N)=N/c2nc(C)cc(C)n2)c1 | -19.2% (inactive) |
| Cc1ccc(OCCCCN2CCCCC2)cc1 | 6.5% (inactive) |
| Cc1ccccc1NC(=O)c1cccc(NC(=O)c2ccco2)c1 | -9.7% (inactive) |
| CCOc1cc(/C=C(/C#N)C(=O)Nc2ccc(OC)cc2)ccc1OCc1ccc(C(=O)O)cc1 | 90.9% (active) |
| Cc1ccc2[nH]c(CN3CCN(C)C(CCO)C3)c(C)c2c1 (stereo unspecified) | -2.5% (inactive) |
| CCCCCCC(=O)Nc1nc(C)c(-c2csc(Nc3cc(OC)ccc3OC)n2)s1 | 11.7% (inactive) |
| Cn1nc([N+](=O)[O-])c2c(-c3nc4ccccc4s3)c(N)n(C3CCCCC3)c2c1=O | 97.9% (active) |
| O=C(COCc1cc(-c2ccc3c(c2)OCO3)on1)Nc1cccnc1Cl | 2.9% (inactive) |
| COc1cccc(/C=N/Nc2ncnc3c2[nH]c2ccc(C)cc23)c1OC | 97.6% (active) |
| S=C(c1ccc(OCc2ccccc2)cc1)N1CCCC1 | 7.3% (inactive) |
| COc1cc2cc(C(=O)Nc3ccc4c(c3)OCCO4)[nH]c2cc1OC | -3.4% (inactive) |
| Cn1c(=O)c(=O)n(C)c2cc(N3CCOCC3)c(NS(=O)(=O)c3ccc(F)c(Cl)c3)cc21 | -2.4% (inactive) |
| O=C(c1ccc(NC2=NC3CS(=O)(=O)CC3S2)cc1)N(CCO)Cc1ccccc1 (stereo unspecified) | 0.9% (inactive) |
| COc1ccc(CC(=O)Nc2cccc3c2CCCC3)cc1 | -12.1% (inactive) |
| Cc1cccc(-n2c(N)c(C(=O)N3CCN(C)CC3)sc2=S)c1 | 36.6% (inactive) |
| CCN(CC)C(=O)Cn1cc(C(=O)C(=O)NCCCN2CCCCC2)c2ccccc21 | 1.8% (inactive) |
| COc1cccc(-c2nc(CS(=O)(=O)CC(=O)NCCCN3CC(C)CC(C)C3)c(C)o2)c1 (stereo unspecified) | -0.7% (inactive) |
| CNC1(C(N)=O)CCNCC1 | -8.1% (inactive) |
| COc1ccc(-c2nn(CCC#N)cc2C(=O)Nc2ccccc2Cl)cc1 | 2.2% (inactive) |
| CCOc1ccc(CNC(=O)C(=O)c2cn(CC(=O)N3CCOCC3)c3ccccc23)cc1OC | -5.3% (inactive) |
| Cn1c(CNC(=O)CCNC(=O)c2cccc(Br)c2)cc(=O)n(C)c1=O | -19.2% (inactive) |

| SMILES | inhibition |
| --- | --- |
| O=C(NCCCN1CCCCC1)c1ccc(CS(=O)c2ccc(Cl)cc2)o1 (stereo unspecified) | -3.5% (inactive) |
| COc1cc(OC)nc(Oc2cc(C=O)ccc2OC)n1 | 19.7% (inactive) |
| CCC(=O)Nc1c(-c2ccc(Cl)cc2)c(=O)c2ccccc2n1C | -1.5% (inactive) |
| S=c1nc(NCc2cccc(Cl)c2)c2ccccc2[nH]1 | 6.3% (inactive) |
| COc1ccc(S(=O)(=O)NCC2CCCN(Cc3cn(C)nc3C)C2)cc1 (stereo unspecified) | 0.5% (inactive) |
| Oc1cc(Br)ccc1C=Nc1ccc(N2CCCCC2)cc1 | -10% (inactive) |
| O=S(=O)(c1cc(Cl)ccc1Cl)N1CCc2ccccc21 | -1.3% (inactive) |
| Cc1ccc(S(=O)(=O)/C(C#N)=C/c2c(N3CCOCC3)nc3c(C)cccn3c2=O)cc1 | 3% (inactive) |
| COc1ccccc1-c1csc(-n2ncc(C#N)c2N)n1 | 73.9% (active) |
| CCOC(=O)C1CCCN(CC(=O)Nc2nccs2)C1 (stereo unspecified) | 23.9% (inactive) |
| CCOC(=O)C1(Cc2ccccc2)CCCN(C(=O)c2ccc(-n3ccnc3)cc2)C1 (stereo unspecified) | -9.5% (inactive) |
| O=C(NC(=O)c1ccccc1)Nc1ccccc1 | 2.5% (inactive) |
| COc1ccc(C2=NN(C(=O)CCCC(=O)O)C(c3cn(-c4ccccc4)nc3-c3ccccc3)C2)cc1 (stereo unspecified) | 91.6% (active) |
| COC(=O)C1(CO)NC(c2ccc(C)cc2)C2C(=O)N(c3ccccc3)C(=O)C21 (stereo unspecified) | -3.3% (inactive) |
| COc1ccc(NC(=O)CN(C)S(=O)(=O)c2ccc3[nH]c(=O)oc3c2)cc1 | 12.6% (inactive) |
| COCCCN(CC(=O)Nc1ccc(N2CCOCC2)cc1)S(=O)(=O)c1ccc(Cl)cc1 | -3.7% (inactive) |
| Cc1ccc(NC(=O)Cn2c(O)c(N=NC(N)=S)c3ccccc32)cc1 | 9.9% (inactive) |
| CCOC(=O)C1(Cc2cccc(Cl)c2)CCCN(C(=O)c2cc(CC)on2)C1 (stereo unspecified) | -6.6% (inactive) |
| CC(C)/C=C/CN1CCCC(N2CCN(c3cccc(Cl)c3)CC2)C1 (stereo unspecified) | -15% (inactive) |
| O=C1COc2ccc(S(=O)(=O)N3CCC(C(=O)NCc4ccc(F)cc4)CC3)cc2N1 | -1.8% (inactive) |
| Cc1ccc(N=C2C(=O)Nc3c(C)cccc32)cc1 | -18.2% (inactive) |
| CC(C)[C@H](NC(=O)c1ccco1)C(=O)NCc1ccccc1 | 6% (inactive) |
| COCCNc1cc(C)nc2c3c(C)cc(C)nc3nn12 | 9.5% (inactive) |
| Cc1ccc(N2C(=O)c3ccccc3C2=O)nc1 | -3.1% (inactive) |

| SMILES | inhibition |
| --- | --- |
| CCn1c(C)c(C)c2cc(C(=O)NCCCN3CCCCC3C)ccc21 (stereo unspecified) | -4.1% (inactive) |
| COC(=O)c1ccccc1NC(=O)c1cc2ccccc2o1 | 12.8% (inactive) |
| CCC1CN(C(=O)NCc2ccc(F)cc2)c2ccccc2O1 (stereo unspecified) | 7.8% (inactive) |
| CCc1cc(=O)oc2c(C)c(OCC(=O)NCCCN3CCOCC3)ccc12 | 3.5% (inactive) |
| CCC(=O)N1CCN=C1SCc1cccc(F)c1 | 0.5% (inactive) |
| CSc1ncccc1C(=O)NC1CCN(Cc2ccccc2)CC1 | 2.3% (inactive) |
| COc1ccc(/C=C2\SC(=S)N(CCC(=O)Nc3cccc(C(=O)O)c3)C2=O)cc1 | 86.4% (active) |
| CC(=O)/C=C\c1cn(-c2ncc(C(F)(F)F)cc2Cl)c2ccccc12 | -0.4% (inactive) |
| FC(F)(F)c1cccc(NC(=S)N2CCCC2)c1 | 12% (inactive) |
| Cc1ccc2c(c1)c(CC(=O)Nc1ccc(C)c(F)c1)c(C(=O)O)n2C | -6.8% (inactive) |
| CC(C)(C)NC(=S)N1CCC(C(=O)c2ccc(F)cc2)CC1 | -7.6% (inactive) |
| COc1ccc(C)c(NC(=O)NCCc2cnc[nH]2)c1 | 7.6% (inactive) |
| Cc1cc(Br)c(S(=O)(=O)NCc2cccnc2)cc1C | 5.2% (inactive) |
| CCCN1CCN(CCCNC(=O)c2ccc(CS(=O)c3ccccc3C)o2)CC1 (stereo unspecified) | 1.2% (inactive) |
| N#C/C(=C\c1ccc(OCc2ccc(Cl)cc2)cc1)C(=O)Nc1cccc(C(=O)O)c1 | 84.9% (active) |
| Cc1cc(OCc2cc(C(=O)N(C)CCCN3CCOCC3)no2)cc(C)c1Cl | -10.5% (inactive) |
| CCOC(=O)C1(CCc2ccccc2)CCN(CC(O)CO)CC1 (stereo unspecified) | -10.8% (inactive) |
| O=C(COc1ccc2c(-c3ccccc3)cc(=O)oc2c1)Nc1cccnc1 | 92.7% (active) |
| O=C(Cn1cncn1)N/N=C/c1ccccc1Cl | -4.5% (inactive) |
| O=C(c1ccc(CS(=O)c2ccccc2Cl)o1)N1CCN(c2ccccc2)CC1 (stereo unspecified) | 2.8% (inactive) |
| CCN(CC)CCCN(Cc1cc2cc3c(cc2[nH]c1=O)OCO3)C(=S)NCCCN(C)C | -12.7% (inactive) |
| CC1CCCCN1CCCNC(=O)CCCN1C(=O)c2cccnc2Sc2ccccc21 (stereo unspecified) | -12.7% (inactive) |
| COc1ccc(Cn2c(-c3ccc(C)cc3)nc3c(c(=O)c4ccccc4n3C)c2=O)cc1 | 85.9% (active) |
| CN(c1ccccc1)S(=O)(=O)c1nnc(NC(=O)C2CCCCC2)s1 | -1.3% (inactive) |
